In PubChem BioAssay (NCATS):
Values without a mark were called inactive. Inconclusive results are not listed. The source made the active and inactive calls. Unless noted, calls come from the whole dose curve; as a rule, active = well fitted curve in either direction with a large enough effect (not every such curve was filed as active); inconclusive = small, poorly fitted or top-dose-only effect, or another doubt; inactive = flat fitted curve, though single readings scatter.

How the values were obtained:
[1] = AP1 Signaling Pathway (AID 357); settings: ME-180 AP-1-bla reporter, EGF-induced, beta-lactamase ratio, 5 h; at 17.2 µM (top of the series) unless noted; note: % is set by controls: 0 for no effect and ±100 for the full control effect
How it was run: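 Modulation of EGF-driven AP-1 transcription was assessed with a beta-lactamase reporter in ME-180 cells. Compound and EC50 EGF were co-incubated 5 hours at 37 °C before 2.5-hour CCF4 loading at room temperature and dual-emission reading.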

[2] = Stat Signaling Pathway (AID 446); settings: ME-180 SIE beta-lactamase reporter, IL-6 stimulated, 5 h; at 17.2 µM (top of the series) unless noted;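 note: ME-180 cervical cancer cells given 40 pM IL-6 alongside compound; SIE-controlled beta-lactamase reporter measured as 460/530 nm FRET emission ratio; % is set by controls: 0 for no effect and ±100 for the full control effect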
How it was run: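 FRET read-out (405 nm excitation, 460/530 nm emission) of a beta-lactamase reporter under a STAT-inducible element in ME-180 cervical carcinoma cells. Cells with compound receive 40 pM IL-6 for 5 h. Values are normalised to AC90 stimulation and AC90 JAK-inhibitor controls.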

[3] = target: Glucocorticoid receptor (Homo sapiens) (UniProt P04150); assay: GR-GFP Redistribution (AID 450;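 active = compounds whose dose series gives a full or clear partial fitted curve of increased nuclear translocation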; note: potency is the fitted concentration of half-maximal effect)
Sequence of Glucocorticoid receptor (Homo sapiens) (P04150 whole entry, looked up, the tested form may be a part): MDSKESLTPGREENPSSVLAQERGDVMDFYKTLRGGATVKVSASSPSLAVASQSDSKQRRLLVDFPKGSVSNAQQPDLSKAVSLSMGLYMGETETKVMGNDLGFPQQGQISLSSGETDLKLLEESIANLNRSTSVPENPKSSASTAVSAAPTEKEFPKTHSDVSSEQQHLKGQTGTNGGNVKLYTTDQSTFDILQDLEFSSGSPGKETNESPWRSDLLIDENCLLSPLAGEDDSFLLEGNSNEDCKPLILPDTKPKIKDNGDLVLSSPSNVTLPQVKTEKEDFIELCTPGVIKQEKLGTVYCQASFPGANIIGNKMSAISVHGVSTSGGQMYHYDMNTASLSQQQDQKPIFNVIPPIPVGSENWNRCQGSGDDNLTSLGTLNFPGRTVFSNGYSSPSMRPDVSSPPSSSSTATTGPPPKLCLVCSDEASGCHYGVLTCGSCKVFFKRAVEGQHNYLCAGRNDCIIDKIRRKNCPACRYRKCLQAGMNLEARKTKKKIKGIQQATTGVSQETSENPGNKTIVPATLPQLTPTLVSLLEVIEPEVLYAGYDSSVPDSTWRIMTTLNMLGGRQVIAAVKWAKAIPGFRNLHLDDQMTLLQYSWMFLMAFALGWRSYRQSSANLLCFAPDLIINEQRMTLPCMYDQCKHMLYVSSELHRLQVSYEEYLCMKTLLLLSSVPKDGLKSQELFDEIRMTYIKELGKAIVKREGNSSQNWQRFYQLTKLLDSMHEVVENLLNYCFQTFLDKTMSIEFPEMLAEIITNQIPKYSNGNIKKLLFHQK

[4] = target: Glucocorticoid receptor (Homo sapiens) (UniProt P04150); assay: GR-EFC Redistribution (AID 451; calls by dose curve; note: potency is the fitted concentration of half-maximal effect); settings: CHO-K1 GR-EFC translocation, beta-gal luminescence, 2 h
How it was run: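 CHO-K1 cells stably expressing nuclear-localized β-gal enzyme acceptor and GR fused C-terminally to the enzyme donor fragment; ligand-driven nuclear translocation restores β-gal by complementation. Compounds titrated up to 46 uM final, 2 h at 37 °C; luminescence read.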

[5] = target: Mitogen-activated protein kinase 10 (Mus musculus) (UniProt Q61831); assay: JNK3 AlphaScreen Assay (AID 530);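 note: kinase came from lysate of stimulated human HepG2 cells; signal reports phosphorylation of biotinylated GST-cJun 1-79 at Ser73 with 10 µM ATP; % is set by controls: 0 for no effect and ±100 for the full control effect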
How it was run: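 Biotinylated GST-cJun(1-79) served as substrate for JNK3 in HepG2 lysates stimulated with IL-1beta and TNF-alpha. ATP was 10 uM final, pH 7.6. Ser73 phosphorylation was quantified by AlphaScreen (680 nm excitation).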

[6] = target: 3',5'-cyclic-AMP phosphodiesterase 4B (Homo sapiens) (UniProt Q07343); assay: qHTS Assay for Inhibitors of PDE-IV (AID 607; active = well fitted activation curve with a large enough effect in the main read-out, with a control signal flat, not every such curve was filed as active; note: % of control where 0% means no effect)
Sequence of 3',5'-cyclic-AMP phosphodiesterase 4B (Homo sapiens) (Q07343 whole entry, looked up): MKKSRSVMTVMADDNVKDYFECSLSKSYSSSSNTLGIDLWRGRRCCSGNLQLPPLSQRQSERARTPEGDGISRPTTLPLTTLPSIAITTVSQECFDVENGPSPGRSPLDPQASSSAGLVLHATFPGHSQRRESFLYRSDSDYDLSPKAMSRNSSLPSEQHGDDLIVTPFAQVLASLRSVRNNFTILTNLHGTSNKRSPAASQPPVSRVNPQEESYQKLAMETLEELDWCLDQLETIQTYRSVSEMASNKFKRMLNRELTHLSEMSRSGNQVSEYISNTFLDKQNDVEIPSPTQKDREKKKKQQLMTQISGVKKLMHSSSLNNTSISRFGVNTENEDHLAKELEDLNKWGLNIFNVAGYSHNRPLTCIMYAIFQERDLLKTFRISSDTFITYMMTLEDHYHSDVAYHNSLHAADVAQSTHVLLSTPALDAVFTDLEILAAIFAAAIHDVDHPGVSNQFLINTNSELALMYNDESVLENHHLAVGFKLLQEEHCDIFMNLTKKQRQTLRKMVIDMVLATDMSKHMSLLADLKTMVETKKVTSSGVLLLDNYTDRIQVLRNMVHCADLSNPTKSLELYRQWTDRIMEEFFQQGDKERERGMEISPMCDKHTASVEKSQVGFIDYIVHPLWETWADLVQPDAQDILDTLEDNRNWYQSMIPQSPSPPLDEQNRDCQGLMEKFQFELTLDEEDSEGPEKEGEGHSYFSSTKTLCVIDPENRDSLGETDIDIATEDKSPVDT
How it was run: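 Cell-based read-out of cAMP via a modified cyclic nucleotide-gated channel and membrane potential dye (535/590 nm) in HEK293 cells expressing PDE4 endogenously. Compounds tested up to 22.9 uM final; 100 uM RO 20-1724 reference.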

[7] = target: Cytochrome P450 2C9 (Homo sapiens) (UniProt P11712); assay: qHTS Assay for Inhibitors and Substrates of Cytochrome P450 2C9 (AID 883; active = well fitted curve in the direction sought with a large enough effect; an effect the other way counts as inactive or inconclusive; note: % is set by controls: 0 for no effect and ±100 for the full control effect; nearly all actives have a fitted effect of over 60% in size)
Sequence of Cytochrome P450 2C9 (Homo sapiens) (P11712 whole entry, looked up): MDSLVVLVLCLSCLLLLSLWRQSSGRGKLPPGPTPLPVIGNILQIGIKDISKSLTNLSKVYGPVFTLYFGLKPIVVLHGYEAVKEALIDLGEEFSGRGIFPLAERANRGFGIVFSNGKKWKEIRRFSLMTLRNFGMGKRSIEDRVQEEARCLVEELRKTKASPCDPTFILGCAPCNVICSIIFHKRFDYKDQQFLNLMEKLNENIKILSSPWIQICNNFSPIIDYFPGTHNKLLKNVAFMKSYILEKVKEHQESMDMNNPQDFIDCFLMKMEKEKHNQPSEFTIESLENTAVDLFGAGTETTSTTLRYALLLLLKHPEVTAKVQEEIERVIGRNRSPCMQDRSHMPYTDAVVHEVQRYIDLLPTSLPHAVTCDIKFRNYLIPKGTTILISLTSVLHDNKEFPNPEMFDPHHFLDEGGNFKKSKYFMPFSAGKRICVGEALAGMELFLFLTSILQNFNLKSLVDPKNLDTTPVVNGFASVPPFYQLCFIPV
How it was run: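 A luminogenic readout tracked human CYP2C9 (10nM) converting deoxyluciferin (100uM, at KM) in 25mM KPO4 during 60 min at 37C with regenerated NADPH. Values normalized to 57uM sulphaphenazole as complete inhibition.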

[8] = target: Cytochrome P450 2D6 (Homo sapiens) (UniProt P10635); assay: qHTS Assay for Inhibitors and Substrates of Cytochrome P450 2D6 (AID 891; active = well fitted curve in the direction sought with a large enough effect; an effect the other way counts as inactive or inconclusive; note: potency is the fitted concentration of half-maximal effect; nearly all actives have a fitted effect of over 60% in size)
Sequence of Cytochrome P450 2D6 (Homo sapiens) (P10635 whole entry, looked up): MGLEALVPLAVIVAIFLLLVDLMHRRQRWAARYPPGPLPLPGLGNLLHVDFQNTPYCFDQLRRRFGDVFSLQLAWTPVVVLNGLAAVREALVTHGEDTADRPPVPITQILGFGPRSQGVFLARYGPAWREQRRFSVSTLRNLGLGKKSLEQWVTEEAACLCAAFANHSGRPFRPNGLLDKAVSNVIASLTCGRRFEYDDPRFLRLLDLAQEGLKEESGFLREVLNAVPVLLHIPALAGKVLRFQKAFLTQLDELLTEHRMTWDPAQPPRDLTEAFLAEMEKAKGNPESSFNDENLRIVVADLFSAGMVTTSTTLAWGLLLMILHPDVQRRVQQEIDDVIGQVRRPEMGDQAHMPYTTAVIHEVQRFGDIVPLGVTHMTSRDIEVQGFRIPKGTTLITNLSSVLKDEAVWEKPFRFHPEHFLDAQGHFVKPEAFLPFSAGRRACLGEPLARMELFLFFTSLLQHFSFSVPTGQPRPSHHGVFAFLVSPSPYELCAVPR
How it was run: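 Luminescent read-out of luciferin formed by 5 nM human CYP2D6 demethylating 30 uM Luciferin-ME EGE (Km level) over 60 min at room temperature after NADPH regeneration addition. Data normalized to full inhibition by 1.43 uM quinidine.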

[9] = target: Cytochrome P450 2C19 (Homo sapiens) (UniProt P33261); assay: qHTS Assay for Inhibitors and Substrates of Cytochrome P450 2C19 (AID 899; active = well fitted curve in the direction sought with a large enough effect; an effect the other way counts as inactive or inconclusive; note: % is set by controls: 0 for no effect and ±100 for the full control effect; nearly all actives have a fitted effect of over 60% in size)
How it was run: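 NADPH-dependent conversion of Luciferin-H EGE (10uM, at KM) by 5nM enzyme in 50mM KPO4, 60 min at 37C following 10 min compound preincubation. Stopped with luciferin detection buffer; luminescence read after 20 min.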

[10] = target: Guanine nucleotide-binding protein G(i) subunit alpha-1 (Homo sapiens) (UniProt P63096); assay: qHTS Assay for Inhibitors of RGS12 GoLoco Motif Activity (Green Fluorophore) (AID 879; active = well fitted curve in the direction sought with a large enough effect; an effect the other way counts as inactive or inconclusive;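 note: 0% = labeled peptide with Gαi1 and full inhibition = labeled peptide alone without protein; negative values mean loss of peptide binding seen as reduced polarization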)
How it was run: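 A drop in FITC polarization marked displacement of the FITC-tagged RGS12 GoLoco peptide (10 nM) from Gαi1 (50 nM). Compounds were incubated 10 min at room temperature in Tris pH 7.5 buffer containing 150 mM NaCl, 0.1 mM GDP and 0.05% NP40; unlabeled peptide titration served as control.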

[11] = target: Cytochrome P450 3A4 (Homo sapiens) (UniProt P08684); assay: qHTS Assay for Activators of Cytochrome P450 3A4 (AID 885; active = well fitted curve in the direction sought with a large enough effect; an effect the other way counts as inactive or inconclusive; note: nearly all actives have a fitted effect of over 65% in size)
Sequence of Cytochrome P450 3A4 (Homo sapiens) (P08684 whole entry, looked up): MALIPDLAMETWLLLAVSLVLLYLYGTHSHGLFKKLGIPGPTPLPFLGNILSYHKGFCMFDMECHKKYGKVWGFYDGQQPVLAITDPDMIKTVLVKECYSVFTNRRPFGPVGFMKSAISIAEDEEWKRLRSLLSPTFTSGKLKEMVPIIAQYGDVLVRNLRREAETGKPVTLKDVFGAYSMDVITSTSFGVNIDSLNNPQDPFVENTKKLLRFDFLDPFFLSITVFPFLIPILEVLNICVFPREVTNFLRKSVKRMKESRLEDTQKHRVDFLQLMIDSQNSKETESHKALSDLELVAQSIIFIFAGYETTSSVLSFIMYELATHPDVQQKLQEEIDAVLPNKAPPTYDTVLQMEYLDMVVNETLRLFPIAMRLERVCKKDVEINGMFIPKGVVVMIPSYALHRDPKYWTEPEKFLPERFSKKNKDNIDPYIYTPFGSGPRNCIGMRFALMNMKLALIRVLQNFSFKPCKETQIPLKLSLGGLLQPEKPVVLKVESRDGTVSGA
How it was run: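 Luminescent readout of luciferin formed from 25 uM Luciferin-PPXE (KM level) by 20 nM CYP3A4 in 200 mM KPO4, with 60 min NADPH-driven reaction at room temperature after 10 min compound exposure. Ketoconazole (57 uM) defined 100% inhibition.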

[12] = qHTS Assay for Identification of Small Molecule Agonists for Thrombopoietin (TPO) Signaling Pathway (AID 917; active = well fitted curve in the direction sought with a large enough effect; an effect the other way counts as inactive or inconclusive; note: % is set by controls: 0 for no effect and ±100 for the full control effect)
How it was run: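 Stimulation at the TPO EC50 (26 pM final) was used to detect activators. Ba/F3 mouse cells bearing human TPO receptor and a luciferase reporter under the Glycoprotein IIb promoter were exposed to compounds for 24 hrs at 37 C.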

[13] = target: Muscarinic acetylcholine receptor M1 (Rattus norvegicus) (UniProt P08482); assay: qHTS Assay for Antagonists of Acetylcholine Muscarinic M1 Receptor: Kinetic Measurement of Intracellular Calcium Response (AID 943; active = well fitted curve in the direction sought with a large enough effect; an effect the other way counts as inactive or inconclusive; note: potency is the fitted concentration of half-maximal effect; nearly all actives have a fitted effect of over 75% in size)
Sequence of Muscarinic acetylcholine receptor M1 (Rattus norvegicus) (P08482 whole entry, looked up): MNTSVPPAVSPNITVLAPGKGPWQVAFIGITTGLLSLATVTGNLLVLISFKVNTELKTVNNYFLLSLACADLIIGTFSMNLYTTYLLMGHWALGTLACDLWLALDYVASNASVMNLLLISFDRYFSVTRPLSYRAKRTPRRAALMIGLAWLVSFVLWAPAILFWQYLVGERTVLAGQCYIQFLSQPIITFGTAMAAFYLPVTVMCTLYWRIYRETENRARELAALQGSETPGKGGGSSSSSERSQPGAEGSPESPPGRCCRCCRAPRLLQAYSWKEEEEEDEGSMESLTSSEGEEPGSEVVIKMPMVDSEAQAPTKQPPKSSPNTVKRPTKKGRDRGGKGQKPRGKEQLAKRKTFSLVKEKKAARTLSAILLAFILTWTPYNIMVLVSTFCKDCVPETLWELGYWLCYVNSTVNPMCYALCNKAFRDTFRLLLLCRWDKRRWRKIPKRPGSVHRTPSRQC
How it was run: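 Quantitative HTS in CHO-M1 (rat receptor) cells: 10 min compound exposure ahead of 100 nM carbachol, Fluo-4 fluorescence followed 4 min, value expressed as peak-to-basal ratio.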

[14] = target: Muscarinic acetylcholine receptor M1 (Rattus norvegicus) (UniProt P08482); assay: qHTS Assay for Antagonists of Acetylcholine Muscarinic M1 Receptor: Measurement of IP-One Response (AID 944; active = well fitted curve in the direction sought with a large enough effect; an effect the other way counts as inactive or inconclusive; note: potency is the fitted concentration of half-maximal effect; nearly all actives have a fitted effect of over 75% in size)
How it was run: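 Antagonism was measured as loss of carbachol-driven (EC80) IP1 accumulation in CHO cells carrying rat M1, using a homogeneous IP-One TR-FRET kit read at 620 and 665 nm.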

[15] = target: Pyruvate kinase (Leishmania mexicana) (UniProt Q27686); assay: qHTS Validation Assay for Inhibitors of Leishmania Mexicana Pyruvate Kinase (AID 945; active = well fitted curve in the direction sought with a large enough effect; an effect the other way counts as inactive or inconclusive;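 note: 0% = DMSO only neutral control wells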)
Sequence of Pyruvate kinase (Leishmania mexicana) (Q27686 2-499 E452W): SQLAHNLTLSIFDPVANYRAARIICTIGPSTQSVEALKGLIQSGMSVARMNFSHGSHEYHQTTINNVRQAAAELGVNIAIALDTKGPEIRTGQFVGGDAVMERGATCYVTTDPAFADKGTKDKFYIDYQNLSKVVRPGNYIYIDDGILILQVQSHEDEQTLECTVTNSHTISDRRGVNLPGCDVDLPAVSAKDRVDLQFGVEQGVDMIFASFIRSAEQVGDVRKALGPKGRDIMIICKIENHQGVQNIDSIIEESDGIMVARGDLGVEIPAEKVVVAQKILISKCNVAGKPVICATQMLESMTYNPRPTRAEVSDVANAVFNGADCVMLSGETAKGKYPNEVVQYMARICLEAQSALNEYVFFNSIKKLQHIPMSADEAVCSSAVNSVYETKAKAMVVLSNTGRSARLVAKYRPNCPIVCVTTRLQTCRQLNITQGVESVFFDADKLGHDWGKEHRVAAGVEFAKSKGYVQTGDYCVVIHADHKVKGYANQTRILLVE
How it was run: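 Luminescent ATP detection (PKLight) after a 1 h room-temperature reaction of 0.2 nM LmPYK E451W mutant with 0.5 mM PEP and 0.1 mM ADP at pH 7.2. Activity is normalized to DMSO-only control wells.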

[16] = target: Pyruvate kinase PKM (Homo sapiens) (UniProt P14618); assay: qHTS Assay for Activators of Human Muscle Pyruvate Kinase (AID 954; active = well fitted curve in the direction sought with a large enough effect, not every such curve was filed as active;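 note: 0% = uninhibited enzyme and -100% = no enzyme or full thiadiazolimine inhibition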)
Sequence of Pyruvate kinase PKM (Homo sapiens) (P14618 whole entry, looked up): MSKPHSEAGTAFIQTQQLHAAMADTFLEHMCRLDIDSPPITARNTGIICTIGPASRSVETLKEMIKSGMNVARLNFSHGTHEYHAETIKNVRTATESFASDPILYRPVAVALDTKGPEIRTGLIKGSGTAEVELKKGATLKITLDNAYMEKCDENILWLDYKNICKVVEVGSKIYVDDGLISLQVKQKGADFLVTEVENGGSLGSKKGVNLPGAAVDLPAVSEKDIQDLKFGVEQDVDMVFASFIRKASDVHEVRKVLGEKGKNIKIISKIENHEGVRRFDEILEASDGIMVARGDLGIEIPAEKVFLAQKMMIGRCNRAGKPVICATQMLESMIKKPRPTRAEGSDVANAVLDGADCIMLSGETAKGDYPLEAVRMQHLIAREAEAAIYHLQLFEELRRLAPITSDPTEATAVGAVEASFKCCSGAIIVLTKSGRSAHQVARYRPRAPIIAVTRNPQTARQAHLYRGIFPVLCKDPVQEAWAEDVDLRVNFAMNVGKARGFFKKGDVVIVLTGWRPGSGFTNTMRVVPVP
How it was run: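 ATP production by PKM2 detected via luciferase luminescence after 1 h room-temperature reaction (0.1 nM enzyme, PEP at Km 0.5 mM, ADP 0.1 mM, pH 7.2 imidazole buffer). Inhibition scaled to no-enzyme control; activation referenced to 0.3 nM enzyme wells.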

[17] = target: Alpha-galactosidase A (Homo sapiens) (UniProt P06280); assay: Counterscreen for Glucocerebrosidase Inhibitors: qHTS Assay for Human alpha-Galactosidase at pH 4.5 (AID 992; active = well fitted curve in the direction sought with a large enough effect; an effect the other way counts as inactive or inconclusive; note: 0% is about no effect)
Sequence of Alpha-galactosidase A (Homo sapiens) (P06280 whole entry, looked up): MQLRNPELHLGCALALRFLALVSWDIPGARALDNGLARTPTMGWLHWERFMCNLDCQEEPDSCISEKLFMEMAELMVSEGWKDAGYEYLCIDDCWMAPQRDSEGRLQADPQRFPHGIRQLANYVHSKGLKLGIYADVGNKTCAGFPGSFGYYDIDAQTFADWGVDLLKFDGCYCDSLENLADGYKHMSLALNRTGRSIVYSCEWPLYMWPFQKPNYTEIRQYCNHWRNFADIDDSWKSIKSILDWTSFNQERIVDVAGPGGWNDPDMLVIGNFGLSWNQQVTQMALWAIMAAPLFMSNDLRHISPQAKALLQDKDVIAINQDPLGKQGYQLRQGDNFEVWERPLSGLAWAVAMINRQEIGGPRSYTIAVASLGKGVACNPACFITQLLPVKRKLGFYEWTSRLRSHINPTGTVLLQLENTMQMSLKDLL
How it was run: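 Fluorogenic 1536-well qHTS at pH 4.5 (citrate, Tween-20): 2 nM enzyme, 80 uM 4-MU-alpha-galactoside, 20 min room temperature, NaOH/glycine stop. Titration 0.7 nM to 77 uM, data normalized to no-enzyme and full-activity controls, Hill-fitted AC50.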

[18] = target: alpha-glucosidase (Oryza sativa, rice) (UniProt Q653V4); assay: Counterscreen for Glucocerebrosidase Inhibitors: qHTS Assay for Rice alpha-Glucosidase at pH 5.0 (AID 997; active = well fitted curve in the direction sought with a large enough effect; an effect the other way counts as inactive or inconclusive;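 note: 0% = full activity with enzyme and -100% = basal without enzyme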)
How it was run: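 Endpoint fluorogenic assay at pH 5.0: compounds (0.7 nM to 77 uM) titrated against 4 nM rice enzyme and 400 uM 4-MU-alpha-glucoside for 20 min at room temperature; NaOH/glycine stop, read ex 365/em 440 nm, Hill-fitted AC50.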

[19] = qHTS Assay for Identification of Small Molecule Agonists for Hypoxia Response Element Signaling Pathway (AID 914; active = well fitted activation curve with a large enough effect in the signal ratio, with a control signal flat, not every such curve was filed as active; the % refers to the signal ratio; note: potency is the fitted concentration of half-maximal effect; for activation: % of control where 0% means no effect); settings: ME-180 (cervical carcinoma) HRE-bla reporter, beta-lactamase ratio, CoCl2, 17 h; activation: active compounds read high
How it was run: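 HRE-bla ME-180 cells, overnight plating in Opti-MEM with 0.5% dialyzed FBS; cpd titration + EC50 CoCl2, 17 h, 37 degrees Celsius; CCF4 2.5 h RT; 460/530 nm ratio; AC50.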

`CCN1CCC[C@@H]1CNC(=O)c1c(OC)ccc(I)c1O` gave an activity change, negative = inhibition [1] of -2.43% [at 38 µM], an activity, negative = inhibition [2] of -4.45% [at 38 µM] and a Potency [3] of over 46 µM. The Potency [4] was over 46 µM, the Potency [5] was “inactive” and the Potency [6] was “inactive”. The Potency [7] was “inactive”, the Potency [8] was 0.199 µM (active) and the Potency [9] was “inactive”.
Work on `CC1CCN(CC[C@@H]2CCCN2S(=O)(=O)c2cccc(O)c2)CC1` yielded an activity change, negative = inhibition [1] of 2.33% [at 38 µM], an activity, negative = inhibition [2] of -6.42% [at 38 µM] and a Potency [3] of over 46 µM. The Potency [4] was over 46 µM, the Potency [6] was “inactive” and the outcome [10] was “inactive”. The Potency [11] was “inactive”, the Potency [12] was “inactive” and the Potency [13] was 14.1 µM (active). For the same molecule, the Potency [14] was 14.1 µM (active), the Potency [15] was “inactive” and the outcome [16] was “inactive”. The outcome [17] was “inactive” and the outcome [18] was “inactive”.
Work on `CCOC(=O)C1=C(C)NC(C)=C(C(=O)OC)[C@H]1c1cccc(Cl)c1Cl` yielded an activity change, negative = inhibition [1] of -9.86% [at 38 µM], an activity, negative = inhibition [2] of -0.0099% [at 38 µM] and a Potency [3] of over 46 µM. The Potency [5] was “inactive”, the Potency [6] was “inactive” and the Potency [15] was “inactive”. The outcome [16] was “inactive”, the outcome [17] was “inactive” and the outcome [18] was “inactive”.
`Clc1ccc2[nH]c3c(NCCN4CCOCC4)ncnc3c2c1` showed an activity change, negative = inhibition [1] of -14.6%, an activity, negative = inhibition [2] of -0.484% and a Potency [3] of over 20.6 µM.
`Fc1ccc2[nH]c3c(N4CCN(C5CCCCC5)CC4)ncnc3c2c1` showed an activity change, negative = inhibition [1] of 7.44%, an activity, negative = inhibition [2] of 16.1% and a Potency [3] of over 20.6 µM.
For `CCC(=O)Nc1c(C#N)c2nc3ccccc3nc2n1C1CCCCC1`, the activity change, negative = inhibition [1] was -0.0903%, the activity, negative = inhibition [2] was 20.4% and the Potency [3] was over 20.6 µM. For the same molecule, the Potency [19] was 10 µM (active).
`C=CCOn1c(=O)c(-c2ccc(OC)cc2)[n+]([O-])c2ccccc21` gave an activity change, negative = inhibition [1] of -22.9% and a Potency [3] of over 20.6 µM.
For `CCCCn1cnc2c(c1=O)c1nc3ccccc3nc1n2Cc1ccc2c(c1)OCO2`, the activity change, negative = inhibition [1] was 29.8%, the activity, negative = inhibition [2] was 10.3% and the Potency [3] was over 20.6 µM. The Potency [19] was 12.6 µM (active).
Molecule `CCCCCNC(=O)c1c(N)n(/N=C/c2ccco2)c2nc3ccccc3nc12` has an activity change, negative = inhibition [1] of 20.3%, an activity, negative = inhibition [2] of 28.5% and a Potency [3] of over 20.6 µM. The Potency [19] was 7.94 µM (active).
`CC12CN3CC(C)(CN(C1)C3c1ccc(Br)cc1O)C2` (stereo not given) showed an activity change, negative = inhibition [1] of -9.61%, an activity, negative = inhibition [2] of -0.00253% and a Potency [3] of over 20.6 µM. It also gave an activation [19] of -25.5%.
With `Cc1cccn2c(=O)c(/C=C(\C#N)S(=O)(=O)c3ccccc3)c(N3CCN(C)CC3)nc12` the activity change, negative = inhibition [1] was -0.352%, the activity, negative = inhibition [2] was 3.87% and the Potency [3] was over 20.6 µM. For the same molecule, the activation [19] was -11.6%.
